Bioassay records: PubChem, National Center for Advancing Translational Sciences (NCATS)
3T3 cytotox – Cytotoxic Profiling in NIH 3T3 Cell Line of Diverse Libraries Using Quantitative High-Throughput Screening; Potency, µM (doses to about 96.7 µM), for the others: top-dose activity change, negative = cytotoxicity, usual class: inhibitors; hit rate 4.3% among 94,000; NIH 3T3 viability, CellTiter-Glo ATP luminescence, 48-72 h; further: nearly all actives have a fitted effect of over 55% in size
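Cytotoxicity was measured by CellTiter-Glo ATP luminescence after 48 or 72 h compound exposure at 37 °C. Mouse NIH 3T3 fibroblasts were seeded at 400 cells/well and dosed by 23 nL pin transfer.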
HEK cytotox – Cytotoxic Profiling in HEK 293 Cell Line of Diverse Libraries Using Quantitative High-Throughput Screening; HEK 293 viability, ATP luminescence (CellTiter-Glo), 48-72 h; Potency, µM (doses to about 115 µM), inactives show top-dose activity change, negative = cytotoxicity, most hits filed as inhibitors; hit rate 6.6% among 94,000; AID 1345083, 2018; further: nearly all actives have a fitted effect of over 60% in size
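HEK 293 cells seeded at 250 cells/well were exposed to compound for 48 or 72 hr at 37 degree Celsius. Viability taken as ATP content by CellTiter-Glo luminescence.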
hNpr1 antagonist – Natriuretic polypeptide receptor (hNpr1) antagonism - Primary qHTS; Potency, µM (titrated, usually from 46.3 µM), without a hit: at the top dose activity change, negative = inhibition, actives largely listed as inhibitors; hit rate 1.6% among 76,000; HEK293 hNpr1 GloSensor cGMP, ANP-stimulated luminescence; calls by dose curve; further: nearly all actives have a fitted effect of over 60% in size
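HEK293 cells stably expressing human Npr1 and cGMP GloSensor pGS-40F, loaded 2 h with 2% GloSensor reagent, given compound 30 min at room temperature. Luminescence read before and 20 min after 0.1 nM hNppA.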
FLuc inh – Firefly luciferase inhibition profiling of diverse chemical library using quantitative high-throughput screening | Potency, µM (doses to about 115 µM), actives largely listed as inhibitors | hit rate 2.5% among 76,000 | Luciferin 4-monooxygenase (Photinus pyralis), P08659 | purified P. pyralis luciferase, luminescence, biochemical; further: nearly all actives have a fitted effect of over 65% in size
Target sequence (P08659 whole entry, looked up): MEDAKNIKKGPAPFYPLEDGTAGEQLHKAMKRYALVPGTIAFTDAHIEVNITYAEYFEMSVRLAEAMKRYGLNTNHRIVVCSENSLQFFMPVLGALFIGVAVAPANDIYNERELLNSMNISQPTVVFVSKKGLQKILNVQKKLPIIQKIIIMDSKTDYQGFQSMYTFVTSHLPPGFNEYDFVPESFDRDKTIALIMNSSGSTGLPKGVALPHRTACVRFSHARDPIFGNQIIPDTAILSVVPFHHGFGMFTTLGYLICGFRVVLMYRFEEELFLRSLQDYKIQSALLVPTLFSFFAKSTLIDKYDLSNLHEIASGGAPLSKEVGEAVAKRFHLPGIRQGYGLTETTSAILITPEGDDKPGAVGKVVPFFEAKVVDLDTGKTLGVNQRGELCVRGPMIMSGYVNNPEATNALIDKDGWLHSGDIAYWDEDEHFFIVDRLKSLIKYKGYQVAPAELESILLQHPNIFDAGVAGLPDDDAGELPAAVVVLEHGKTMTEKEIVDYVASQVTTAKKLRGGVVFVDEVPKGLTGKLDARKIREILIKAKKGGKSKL
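Inhibitors were tested against purified firefly luciferase in a biochemical, low-substrate format (both substrates at 10uM) and luminescence measured with a CCD imager.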
Numbers without * were called inactive; i = inactive; u = inconclusive; x = no result given; ! = not confirmed by another sample; [ ] = remark or other dose. Rows were chosen to be rich in hits. Some 11% of all compounds tested hit in one or more screens of this group. Unless noted, the call rests on the fitted dose curve; in most records, active means well fitted curve in the direction sought with a large enough effect; inconclusive means small, poorly fitted or top-dose-only effect, or another doubt; inactive means no such curve, though single readings can be large; an effect the other way counts as inactive or inconclusive. On the % scale 0 is the no-effect control and ±100 the full control effect; potency means the concentration at half of the fitted maximal effect.

SMILES | 3T3 cytotox | HEK cytotox | hNpr1 antagonist | FLuc inh
CCOc1ccccc1C(=O)N1CC(=O)N(CCOc2ccccc2)CC(O)C1 (stereo not drawn) | -18% | u | x | x
COc1ccc(C2(C(=O)N3CC(CO)C4(CCNCC4)C3)CC2)cc1 (stereo not drawn) | -9% | -4% | x | x
COc1cccc(-c2ccc(C(=O)N3CCC(NC(=O)c4ccccc4)CC3)cc2)c1 | u | 45µM* | x | x
CCOC(=O)C1CCN(C(=O)c2ccc3nc(-c4ccnc(Cl)c4)oc3c2)CC1 | 100µM* | 100µM* | x | x
COc1ccc(-n2nc(C3CCN(C(=O)C(C)(C)C)CC3)[nH]c2=O)cc1 | u | 2% | 4% | i
CCCOCCCNC(=O)c1c(C)noc1-c1ccc(C(C)(C)C)cc1 | u | 35µM* | 3% | i
CN(C)c1ncnc2sc3c(c12)CCN(Cc1ccc2cc[nH]c2c1)C3 | u | -5% | -11% | i
O=C(C1CCCN1C(=O)c1ccc(Cl)nc1)N1CCCC(c2nc3ncccc3[nH]2)C1 (stereo not drawn) | -9% | 0% | x | x
COc1ccccc1-n1c(=O)c(C(=O)NCCSC)nc2cccnc21 | -9% | -1% | x | x
CN(CCc1ccccn1)[C@H]1[C@@H]2OC[C@@H](O2)[C@@H](NC(=O)Nc2cccc(C#N)c2)[C@@H]1O | 0%[174 µM] | i | 0%[70.6 µM] | i
O=C(c1cccc(F)c1)N1CCCC(c2noc(COc3ccccc3F)n2)C1 (stereo not drawn) | u | 71µM* | -7% | i
Cc1ccc(-n2c(C3CCN(C(=O)Cc4cccc(F)c4)CC3)n[nH]c2=O)cc1 | 10µM* | -1% | 15% | i
CC1=C[C@@H](CN2CCC(CO)CC2)[C@H](C(C)C)C[C@H]1Cc1nnc(-c2cccnc2)o1 | -30%[174 µM] | u | 2%[70.6 µM] | i
c1ccc(Oc2cc3c(cn2)NCCN(Cc2ccc4[nH]ccc4c2)C3)cc1 | u | 89µM* | u | i
COc1cncc(Nc2cnc3ccc(N(C)Cc4ccc(F)cc4)nn23)c1 | u | u | u | i
Cc1noc(C)c1-c1cc2c(c(-c3ccccc3Oc3ccccc3)c1)C(=O)N(C)C2 | 13µM* | u | -23%[70.6 µM] | i
CCC(C)NC(=O)C(NC(=O)c1ccc(C)cc1)C1CCN(C(=O)c2ccccc2C)CC1 (stereo not drawn) | 2% | i | 2% | i
COC(=O)CNC(=O)c1cc(-c2cccc(F)c2)nc2c1cnn2C | u | -13%[172 µM] | x | x
O=C(Nc1cc(-c2ccncc2)nn1-c1ccccc1)c1ccc(C(F)(F)F)cc1 | 32µM* | u | x | x
COc1ccc(CNC(=O)Cn2c(N3CCCCC3)nc(C)c(C)c2=O)cc1 | -9% | -14% | 1% | i
O=C(C1CCCC1)N1CC2(CCCN(Cc3ccc(Cl)cc3)C2)Cc2ccccc21 (stereo not drawn) | u | 40µM* | x | x
COc1cccc(-c2ccc(C(=O)N3CCC(NC(=O)c4ccc(Cl)cc4)CC3)cc2)c1 | -30% | -5% | x | x
CCn1nc(-c2ccccc2SC)nc1N(C)C | 4% | -14% | 0% | i
CN1CC(=O)N(C2CCC2)Cc2c1ncnc2N1CCC(c2ccccc2)CC1 | u | 45µM* | 0% | i
CNC(=O)c1nc2cccnc2n(-c2ccc(OC)cc2)c1=O | 3%[138 µM] | -1%[172 µM] | x | x
SMILES | 3T3 cytotox | HEK cytotox | hNpr1 antagonist | FLuc inh
O=C(C1CCCC1)N1CCC(C(=O)N2CCCC(c3nc4ccncc4[nH]3)C2)CC1 (stereo not drawn) | -16% | -13% | x | x
COc1ccc(Nc2ccnc(N3CCN(C(=O)c4ccc(C(F)(F)F)cc4)CC3)n2)cc1 | u | 35µM* | x | x
COc1ccc(Nc2ncc(-c3ccccc3OC)c3c2OCC3)cn1 | u | u | u | 32µM*
O=C(C1CCCN(c2nccc(Nc3ccccc3F)n2)C1)N1CCOCC1 (stereo not drawn) | -26% | u | x | x
COC(=O)N1CC(N2C(=O)c3c(c(C)nn3-c3ccccc3)C2C)C1 (stereo not drawn) | u | -20% | x | x
Cc1cc(C)c(CNC(=O)c2nc(-c3cccnc3)cc3c2ccn3C(C)C)c(=O)[nH]1 | u | 100µM* | -4%[70.6 µM] | i
Cc1cc(-c2cc3c(ccn3C(C)C)c(C(=O)NCc3c(C)cc(C)[nH]c3=O)n2)ccn1 | 45µM* | 45µM* | -8%[70.6 µM] | i
Cn1cccc1CN1CCCC2(C1)C(=NC1CCCC1)NC(=O)N2c1cccnc1 (stereo not drawn) | u | i | x | x
CCOC(=O)c1cccc(NC(=O)c2ccc3c(c2)N(C)C2CCCCCN2C3=O)c1 (stereo not drawn) | u | 32µM* | -18% | u
COc1cccc(CN2CCc3c(cc(C(=O)Nc4cc(C)ccc4C)n3C)C2)c1 | u | u | -22% | 32µM*
COc1cc(Cl)c(C)cc1NC(=O)CN1C(=O)NC(c2ccc(Cl)cc2)C2=C1COC2=O (stereo not drawn) | 18µM* | 16µM* | -15% | i
COc1ccc(NC(=O)c2cc(-c3ccccc3C(F)(F)F)nc3c2cnn3C)cc1OC | u | 32µM* | x | x
Cc1noc(C)c1CC(=O)NC1CCCc2c1[nH]c1ccc(F)cc21 (stereo not drawn) | u | u | -4% | i
COc1ccccc1-c1ccc(CN2CCCCC2C(=O)NC2CC2)cc1 (stereo not drawn) | u | 40µM* | x | x
Fc1ccc(OCc2nc(C3CCNC3)no2)cc1 (stereo not drawn) | -6% | i | 6% | i
Cc1cc(C)cc(-c2ccc(CN3CCCC(NC(=O)Cc4ccc(F)cc4)C3)cc2)c1 (stereo not drawn) | u | 32µM* | x | x
Cn1ncc2c(C(=O)NC3CC3)cc(-c3ccc(Cl)cc3)nc21 | 79µM* | u | x | x
O=C(Nc1ccccc1)N[C@H]1CO[C@H]2[C@@H]1OC[C@@H]2Nc1nccc(-c2cccs2)n1 | u | 63µM* | -15%[70.6 µM] | u
Cc1ccc(-c2cccc(CN3CCCC(NC(=O)Nc4ccccc4F)C3)c2)cc1Cl (stereo not drawn) | 28µM* | 18µM* | x | x
COc1ccc(-c2cc3c(ccn3C)c(C(=O)NCc3cccnc3)n2)cc1 | u | 112µM* | -30%[70.6 µM] | u
COc1ccc(NC(=O)c2c(-c3cnn(C)c3NCc3ccccc3)noc2C)cc1 | 11µM* | u | -6%[70.6 µM] | i
CCOc1ccc2c(n1)CCN(C(=O)c1ccc(C)cc1)C2 | -20% | -8% | -11% | i
O=c1cc(C2=CCOCC2)oc2c(-c3cccc4[nH]ccc34)nccc12 | u | 40µM* | -13%[70.6 µM] | i
Cc1cccc(-c2noc([C@@H]3Cc4nc[nH]c4CN3C(=O)NC(C)C)n2)c1 | u | -18%[172 µM] | -1%[70.6 µM] | u
